Measurements as given in PubChem BioAssay (NCATS).
A number with no mark means an inactive call. Records with an inconclusive call do not appear. The source made the active and inactive calls. Unless noted, the call rests on the fitted dose curve; in most records, active means well fitted curve in either direction with a large enough effect (not every such curve was filed as active); inconclusive means small, poorly fitted or top-dose-only effect, or another doubt; inactive means flat fitted curve, though single readings scatter.

Tests used:
[1] = AP1 Signaling Pathway (AID 357); conditions: ME-180 AP-1-bla reporter, EGF-induced, beta-lactamase ratio, 5 h; at 17.2 µM (top of the series) unless noted;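 further: ME-180 reporter cells stimulated with EGF at its EC50 level; on the % scale 0 is the no-effect control and ±100 the full control effect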
Outline: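 AP-1-bla ME-180 cells, Opti-MEM + 0.5% dialyzed FBS, plated overnight 37 °C. Cpd titration + EC50 EGF, 5 h 37 °C. CCF4 2.5 h RT; ex 405, em 460/530 ratio → %activity, AC50.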

[2] = NFAT Signaling Pathway (AID 444); conditions: Jurkat NFAT-bla M1, carbachol, beta-lactamase ratio, 5 h; at 17.2 µM (top of the series) unless noted;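 further: carbachol stimulus at about its EC50 of 1 µM final; on the % scale 0 is the no-effect control and ±100 the full control effect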
Outline: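 Read-out: CCF4 FRET ratio (460 nm/530 nm) after 1 h RT dye loading, used for %activity and AC50 from titration series. Cells: Jurkat NFAT-β-lactamase/M1 line, treated with compound plus 1 uM carbachol for 5 h, 37 °C.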

[3] = Stat Signaling Pathway (AID 446); conditions: ME-180 SIE beta-lactamase reporter, IL-6 stimulated, 5 h; at 17.2 µM (top of the series) unless noted;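 further: ME-180 cervical cancer cells given 40 pM IL-6 alongside compound; SIE-controlled beta-lactamase reporter measured as 460/530 nm FRET emission ratio; on the % scale 0 is the no-effect control and ±100 the full control effect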
Outline: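 Screening format detects activators and inhibitors alike: ME-180 SIE-bla cells stimulated at 40 pM IL-6 for 5 hrs with compound, then dual-emission beta-lactamase read at 405 nm excitation.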

[4] = target: Glucocorticoid receptor (Homo sapiens) (UniProt P04150); test: GR-GFP Redistribution (AID 450;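 active means compounds whose dose series gives a full or clear partial fitted curve of increased nuclear translocation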; further: potency means the concentration at half of the fitted maximal effect)
Sequence of Glucocorticoid receptor (Homo sapiens) (P04150 whole entry, looked up): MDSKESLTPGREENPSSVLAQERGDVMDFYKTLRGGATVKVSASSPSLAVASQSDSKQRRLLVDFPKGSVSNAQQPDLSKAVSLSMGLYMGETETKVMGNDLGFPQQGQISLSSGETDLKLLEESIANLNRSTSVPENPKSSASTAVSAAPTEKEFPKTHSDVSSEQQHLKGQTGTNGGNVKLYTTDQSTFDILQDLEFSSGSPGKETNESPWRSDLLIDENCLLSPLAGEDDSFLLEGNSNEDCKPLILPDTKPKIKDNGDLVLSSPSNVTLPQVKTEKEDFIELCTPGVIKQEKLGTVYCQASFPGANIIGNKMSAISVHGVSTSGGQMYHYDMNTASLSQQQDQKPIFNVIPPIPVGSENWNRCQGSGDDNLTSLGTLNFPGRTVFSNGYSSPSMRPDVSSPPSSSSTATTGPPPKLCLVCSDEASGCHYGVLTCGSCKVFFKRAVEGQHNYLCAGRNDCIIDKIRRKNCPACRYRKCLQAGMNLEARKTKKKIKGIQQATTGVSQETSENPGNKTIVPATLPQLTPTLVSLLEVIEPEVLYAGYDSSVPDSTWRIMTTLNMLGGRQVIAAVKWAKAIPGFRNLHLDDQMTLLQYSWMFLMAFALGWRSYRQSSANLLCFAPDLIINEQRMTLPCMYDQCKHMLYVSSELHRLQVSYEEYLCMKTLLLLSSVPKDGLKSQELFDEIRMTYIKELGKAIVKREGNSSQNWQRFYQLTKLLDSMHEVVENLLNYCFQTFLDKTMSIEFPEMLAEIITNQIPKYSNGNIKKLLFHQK

[5] = qHTS Assay for Identification of Small Molecule Agonists for Hypoxia Response Element Signaling Pathway (AID 914; active means well fitted activation curve with a large enough effect in the signal ratio, with a control signal flat, not every such curve was filed as active; the % refers to the signal ratio; further: potency means the concentration at half of the fitted maximal effect; on activation: % of control where 0% means no effect); conditions: ME-180 (cervical carcinoma) HRE-bla reporter, beta-lactamase ratio, CoCl2, 17 h; activation: hits give high values
Outline: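 Cells were plated overnight, pin-dosed with compound in a titration series, co-stimulated with EC50 CoCl2 and incubated 17 hours at 37 degrees Celsius. CCF4 substrate was then loaded, and AC50 values came from the 460nm/530nm ratio.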

[6] = target: Glucocorticoid receptor (Homo sapiens) (UniProt P04150); test: qHTS assay for small molecule agonists of glucocorticoid receptor signaling (AID 588532; active means well fitted curve in the direction sought with a large enough effect in the signal ratio, with a control signal flat; the % refers to the signal ratio;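 further: 100% = dexamethasone at 0.1 µM and 0% = DMSO only wells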); conditions: HeLa MMTV-bla, beta-lactamase ratio, agonist, 18 h; hits give high values; percent of dexamethasone control, DMSO zero
Outline: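 Agonist-mode qHTS: GRE-driven beta-lactamase in HeLa cells exposed 18 h to titrated compounds (up to 92 uM), then CCF4 ratio read after 2 h at RT; Hill-fitted EC50, efficacy relative to 0.1 uM dexamethasone.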

[7] = target: Glucocorticoid receptor (Homo sapiens) (UniProt P04150); test: qHTS assay for small molecule antagonists of glucocorticoid receptor signaling (AID 588533; active means well fitted inhibition curve with a large enough effect in the signal ratio, with a control signal flat, not every such curve was filed as active; the % refers to the signal ratio;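 further: cells stimulated with 2 nM dexamethasone as agonist; on the % scale 0 is the no-effect control and ±100 the full control effect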)
Outline: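 Antagonist-mode qHTS: compound titrations added to GRE-bla HeLa cells, then dexamethasone 2 nM final; 18 h, 37 C. CCF4 FRET fluorescence normalized to dexamethasone and DMSO; IC50 from Hill fit.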

[8] = target: Peroxisome proliferator-activated receptor gamma (Homo sapiens) (UniProt P37231); test: qHTS assay for small molecule antagonists of peroxisome proliferator-activated receptor gamma signaling (AID 588537; active means well fitted inhibition curve with a large enough effect in the signal ratio, with a control signal flat, not every such curve was filed as active; the % refers to the signal ratio;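 further: reporter cells co-stimulated with 50 nM rosiglitazone agonist during compound treatment; % of control where 0% means no effect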)
Sequence of Peroxisome proliferator-activated receptor gamma (Homo sapiens) (P37231 whole entry, looked up): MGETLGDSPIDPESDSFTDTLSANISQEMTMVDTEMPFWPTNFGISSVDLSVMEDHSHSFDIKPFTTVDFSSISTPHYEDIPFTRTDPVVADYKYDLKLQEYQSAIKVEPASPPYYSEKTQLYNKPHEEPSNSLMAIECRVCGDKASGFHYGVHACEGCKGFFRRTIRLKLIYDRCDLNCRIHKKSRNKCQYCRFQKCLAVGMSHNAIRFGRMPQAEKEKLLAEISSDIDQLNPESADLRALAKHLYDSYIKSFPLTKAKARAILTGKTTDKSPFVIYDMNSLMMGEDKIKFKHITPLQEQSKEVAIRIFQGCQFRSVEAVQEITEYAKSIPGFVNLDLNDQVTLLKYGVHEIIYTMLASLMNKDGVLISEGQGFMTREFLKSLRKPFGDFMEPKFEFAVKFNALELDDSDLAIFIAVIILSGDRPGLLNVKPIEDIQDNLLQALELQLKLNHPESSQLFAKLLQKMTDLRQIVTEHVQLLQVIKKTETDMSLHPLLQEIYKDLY
Outline: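 Antagonist mode, beta-lactamase reporter in HEK293; charcoal/dextran FBS 1%; 3000 cells/well, 37 C 6-6.5 h; cpd titration + rosiglitazone 50 nM final, 16 h 37 C; CCF4, 2 h RT; 460/530 nm; Hill fit → IC50, efficacy.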

[9] = qHTS assay for small molecule agonists of the antioxidant response element (ARE) signaling pathway (AID 651741; active means well fitted activation curve with a large enough effect in the signal ratio; the % refers to the signal ratio; further: potency means the concentration at half of the fitted maximal effect)
Outline: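 Quantitative HTS in HepG2 cells stably expressing an ARE-beta-lactamase reporter; 16 h compound exposure at 37 C, followed by 2 h room-temperature incubation with LiveBLAzer B/G FRET substrate and fluorescence measurement.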

[10] = target: Peroxisome proliferator-activated receptor alpha (Homo sapiens) (UniProt Q07869); test: qHTS assay for small molecule agonists of the peroxisome proliferator-activated receptor alpha (PPARalpha) signaling pathway (AID 651778; active means well fitted curve in the direction sought with a large enough effect; an effect the other way counts as inactive or inconclusive; further: % of control where 0% means no effect); conditions: PathHunter PPARalpha complementation, chemiluminescence, 6 h; max response: hits give high values
Sequence of Peroxisome proliferator-activated receptor alpha (Homo sapiens) (Q07869 whole entry, looked up): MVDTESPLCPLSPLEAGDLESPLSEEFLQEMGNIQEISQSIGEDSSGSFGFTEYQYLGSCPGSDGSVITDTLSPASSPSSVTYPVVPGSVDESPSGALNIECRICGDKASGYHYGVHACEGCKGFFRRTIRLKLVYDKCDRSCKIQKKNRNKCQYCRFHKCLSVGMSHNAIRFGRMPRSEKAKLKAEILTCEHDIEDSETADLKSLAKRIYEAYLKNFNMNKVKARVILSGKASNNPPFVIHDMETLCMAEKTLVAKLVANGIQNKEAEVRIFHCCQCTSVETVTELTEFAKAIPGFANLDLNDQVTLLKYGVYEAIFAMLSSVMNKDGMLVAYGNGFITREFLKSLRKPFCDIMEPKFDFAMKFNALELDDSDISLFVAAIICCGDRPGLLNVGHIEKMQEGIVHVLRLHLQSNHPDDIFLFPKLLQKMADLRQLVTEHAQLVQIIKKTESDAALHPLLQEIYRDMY
Outline: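 Chemiluminescence from complemented enzyme reported PPARalpha activation in cells after 6 hr of compound treatment at 37 C. The detection reagent was incubated for 60 min at room temperature, and compounds were scored as agonists.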

[11] = qHTS assay for small molecule agonists of the antioxidant response element (ARE) signaling pathway measured by Nrf2-dependant transcriptional activity - cell viability counter screen (AID 720653; active means well fitted curve in the direction sought with a large enough effect in the repeat runs; an effect the other way counts as inactive or inconclusive; further: on the % scale 0 is the no-effect control and ±100 the full control effect); conditions: ARE-bla HepG2 viability, CellTiter-Glo ATP luminescence, 16 h; max response: hits give low values
Outline: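 Cytotoxicity counter screen: intracellular ATP quantified by CellTiter-Glo luminescence in the same ARE-bla HepG2 plates, after 16 h compound exposure and a 2 h beta-lactamase substrate step.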

[12] = qHTS assay for cell viability of HEK293 cells (AID 743288; active means well fitted curve in the direction sought with a large enough effect; an effect the other way counts as inactive or inconclusive; further: on the % scale 0 is the no-effect control and ±100 the full control effect; nearly all actives have a fitted effect of over 50% in size); conditions: ATP luminescence (CellTiter-Glo), 18 h; max response: hits give low values
Outline: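 Environmental chemicals tested in qHTS format against parental HEK293 cells; 18 h treatment, 37 C; read-out ATP luminescence (CellTiter-Glo), 30 min RT development.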

[13] = qHTS assay for cell viability of the p53RE-bla HCT-116 cell line (AID 743292; active means well fitted curve in the direction sought with a large enough effect; an effect the other way counts as inactive or inconclusive; further: on the % scale 0 is the no-effect control and ±100 the full control effect; nearly all actives have a fitted effect of over 55% in size)
Outline: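 Quantitative high-throughput format: compounds in DMSO were pinned onto p53RE-bla HCT-116 cells (4,000/well) and incubated 16 h at 37 C. Total intracellular ATP, read by CellTiter-Glo luminescence, reflects viable cell number.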

[14] = target: Nuclear receptor subfamily 1 group I member 2 (Rattus norvegicus) (UniProt Q9R1A7); test: qHTS assay for small molecule activators of the rat pregnane X receptor (rPXR) signaling pathway (AID 651751; call rule not given here; further: 0% is about no effect); conditions: rPXR reporter cells, luciferase (One-Glo), 24 h
Sequence of Nuclear receptor subfamily 1 group I member 2 (Rattus norvegicus) (Q9R1A7 whole entry, looked up): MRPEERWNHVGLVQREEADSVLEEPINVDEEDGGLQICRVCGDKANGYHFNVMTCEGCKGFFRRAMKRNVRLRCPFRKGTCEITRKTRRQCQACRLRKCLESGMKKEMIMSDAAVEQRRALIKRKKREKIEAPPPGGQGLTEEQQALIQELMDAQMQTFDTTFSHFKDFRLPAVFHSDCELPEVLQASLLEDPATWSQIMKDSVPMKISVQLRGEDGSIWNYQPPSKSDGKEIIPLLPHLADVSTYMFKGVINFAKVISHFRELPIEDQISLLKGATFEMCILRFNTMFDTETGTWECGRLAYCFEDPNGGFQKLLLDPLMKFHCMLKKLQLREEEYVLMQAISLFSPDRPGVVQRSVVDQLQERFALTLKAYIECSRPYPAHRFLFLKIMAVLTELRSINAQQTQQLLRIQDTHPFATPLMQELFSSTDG

[15] = target: Mitogen-activated protein kinase 10 (Mus musculus) (UniProt Q61831); test: JNK3 AlphaScreen Assay (AID 530)
Outline: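 Compound titrations were preincubated 15 minutes at room temperature with substrate, antibody and pre-activated JNK3-containing HepG2 lysate. Reactions were started with 10 uM ATP and stopped with EDTA-containing bead buffer for AlphaScreen detection.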

[16] = target: 3',5'-cyclic-AMP phosphodiesterase 4B (Homo sapiens) (UniProt Q07343); test: qHTS Assay for Inhibitors of PDE-IV (AID 607; active means well fitted activation curve with a large enough effect in the main read-out, with a control signal flat, not every such curve was filed as active; further: % of control where 0% means no effect)
Sequence of 3',5'-cyclic-AMP phosphodiesterase 4B (Homo sapiens) (Q07343 whole entry, looked up): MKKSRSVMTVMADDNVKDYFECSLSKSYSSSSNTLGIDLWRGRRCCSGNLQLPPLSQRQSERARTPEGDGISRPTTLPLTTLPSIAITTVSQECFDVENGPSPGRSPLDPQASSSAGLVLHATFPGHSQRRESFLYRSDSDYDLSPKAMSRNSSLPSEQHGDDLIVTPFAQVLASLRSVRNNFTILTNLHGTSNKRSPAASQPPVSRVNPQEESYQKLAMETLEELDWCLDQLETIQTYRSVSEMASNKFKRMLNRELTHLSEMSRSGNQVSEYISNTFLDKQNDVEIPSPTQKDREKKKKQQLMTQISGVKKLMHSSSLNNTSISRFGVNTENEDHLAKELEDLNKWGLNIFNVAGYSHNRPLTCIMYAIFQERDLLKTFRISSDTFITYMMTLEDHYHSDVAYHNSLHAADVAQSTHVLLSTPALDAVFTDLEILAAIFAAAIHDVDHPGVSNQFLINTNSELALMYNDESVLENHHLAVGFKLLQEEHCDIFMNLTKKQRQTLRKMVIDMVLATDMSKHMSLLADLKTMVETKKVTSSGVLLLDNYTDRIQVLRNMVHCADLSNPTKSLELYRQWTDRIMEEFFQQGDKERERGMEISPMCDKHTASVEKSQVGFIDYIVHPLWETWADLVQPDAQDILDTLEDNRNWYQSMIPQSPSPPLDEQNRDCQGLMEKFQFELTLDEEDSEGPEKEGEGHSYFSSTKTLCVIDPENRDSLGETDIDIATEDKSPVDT
Outline: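 The readout is membrane depolarisation from a cAMP-sensing CNG channel, detected with a potential dye at ex 535/em 590. Cells were HEK293-derived (endogenous PDE-IV) at 1000 cells/well, titrated up to 22.9 uM final.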

## CCCCOc1ccc(CSC(CC(=O)O)C(=O)O)cc1 (centres undefined)
[1]
  activity change, negative = inhibition: 11.3%
[2]
  activity change, negative = inhibition: 11.2%
[3]
  activity, negative = inhibition: 1.48%
[4]
  Potency: > 20.6 µM
[5]
  activation: 26.9%

## COC(=O)/C(C#N)=C1/SC=C(C)N1c1ccccc1
[1]
  activity change, negative = inhibition: 1.21%
[2]
  activity change, negative = inhibition: 3.89%
[3]
  activity, negative = inhibition: 4.42%
[4]
  Potency: > 20.6 µM
[5]
  activation: -6.52%

## CCN(CC)Cc1c(O)ccc2c(C)c(CC(=O)OC)c(=O)oc12
[1]
  activity change, negative = inhibition: 14.2%
[2]
  activity change, negative = inhibition: 25.4%
[3]
  activity, negative = inhibition: 8.46%
[4]
  Potency: > 20.6 µM
[5]
  Potency: 10 µM (active)

## O=c1cc(N2CCCCC2)nc2n1CCCS2
[1]
  activity change, negative = inhibition: -18.5%
[2]
  activity change, negative = inhibition: -21.5%
[3]
  activity, negative = inhibition: -10.2%
[4]
  Potency: > 20.6 µM
[5]
  Potency: 6.31 µM (active)

## O=c1oc2cc(O)ccc2c2oc3cc(O)ccc3c12
[1]
  activity change, negative = inhibition: 5.61%
[2]
  activity change, negative = inhibition: 3.33%
[3]
  activity, negative = inhibition: -5.07%
[4]
  Potency: > 20.6 µM
[6]
  activation: -5.79%
[7]
  Potency: inactive
[8]
  Potency: inactive
[9]
  Potency: 54.5 µM (active)
[10]
  max response: -1.88%
[11]
  max response: -3.33%
[12]
  max response: -9.05%
[13]
  Potency: inactive
[14]
  max response: 3.73%

## COc1ccc(C(=O)Cn2c(Br)nc3c2c(=O)n(C)c(=O)n3C)cc1OC
[1]
  activity change, negative = inhibition: 7.09%
[2]
  activity change, negative = inhibition: 25.7%
[3]
  activity, negative = inhibition: 0.59%
[4]
  Potency: > 20.6 µM
[5]
  activation: 8.03%

## C=CCn1c(=N)c(C(=O)OCC)cc2c(=O)n3cccc(C)c3nc21
[1]
  activity change, negative = inhibition: 15.5%
[2]
  activity change, negative = inhibition: -23.4%
[3]
  activity, negative = inhibition: 28.1%
[4]
  Potency: > 20.6 µM
[5]
  Potency: 10 µM (active)

## Cc1cc(C)nc(NC2=NCC(=O)N2c2ccc(Cl)cc2)n1
[1]
  activity change, negative = inhibition: 0.0978%
[2]
  activity change, negative = inhibition: -13.8%
[3]
  activity, negative = inhibition: 5.94%
[4]
  Potency: > 20.6 µM
[5]
  activation: 16.5%

## COc1cc(C)cc2c(-c3c(O)cc(O)c4c3C[C@H](C)N[C@@H]4C)cc(-c3cc(-c4c(O)cc(O)c5c4C[C@H](C)N[C@@H]5C)c4cc(C)cc(OC)c4c3O)c(O)c12
[1]
  activity change, negative = inhibition: 6.28% [at 7.69 µM]
[2]
  activity change, negative = inhibition: 9.14% [at 7.69 µM]
[3]
  activity, negative = inhibition: 5.82% [at 7.69 µM]
[4]
  Potency: > 46 µM
[15]
  activity change, negative = inhibition: -9.73% [at 11.4 µM]
[16]
  Potency: inactive

## CN1c2ccccc2-c2nc3ccccc3n2C1c1ccco1 (centres undefined)
[1]
  activity change, negative = inhibition: 5.2%
[2]
  activity change, negative = inhibition: -6.44%
[3]
  activity, negative = inhibition: -0.11%
[4]
  Potency: > 20.6 µM
[5]
  activation: -8.71%

## CCOC(=O)C1(C(=O)OCC)C(c2ccccc2)CC(O)N1C(C)=O (centres undefined)
[1]
  activity change, negative = inhibition: 5.72%
[2]
  activity change, negative = inhibition: 2.25%
[3]
  activity, negative = inhibition: -1.29%
[4]
  Potency: > 20.6 µM
[5]
  activation: 15.4%

## CC(C)OC(=O)C(CC(=O)O)NCc1ccccc1 (centres undefined)
[1]
  activity change, negative = inhibition: -7.38%
[2]
  activity change, negative = inhibition: 10.6%
[3]
  activity, negative = inhibition: 5.04%
[4]
  Potency: > 20.6 µM
[5]
  activation: 19.8%
